# Measurements taken from ChEMBL document CHEMBL3988442, “University of Dundee, Small-Polar-MMV Screening Library” (2021).
# About 13,000 (27%) of roughly 48,000 compounds showed an effect of 50% or more. The list shows a part of the results.
# System: Wolbachia pipientis
# Assay: Anti-Wolbachia Cell-Based Screen
# Assay type: functional
# Set-up: scale not given: in the data most compounds retested in dose-response had high values
# Settings: 5 µM
row,SMILES,Percent Effect [%]
1,COC1CCN(S(=O)(=O)N2CCCC2c2ccco2)CC1 (stereo unspecified),-19.32
2,CN(C)C(=O)CN1C[C@@H]2CC[C@H](C1)N(Cc1cccc(Cl)c1Cl)C2,-2.337
3,COCCCN1CCc2cncnc2C1,-3.846
4,O=C(CCc1cc2n(n1)CCCN(C(=O)c1cccnc1)C2)NC1CC1,-4.751
5,O=C(O)C(F)(F)F.c1csc(CN2CCc3ncnc(C4CCOC4)c3CC2)n1 (stereo unspecified),8.568
6,COCC(=O)N1CCC2(CCCN(Cc3ccc(Cl)cc3)CC2)CC1,-3.814
7,CC(C)Cc1ccc(S(=O)(=O)Nc2ccc(=O)n(C)c2)cc1,-23.57
8,CN(c1ccncn1)C1CC2(CCN(C(=O)c3cccs3)C2)C1 (stereo unspecified),5.118
9,NC1C=C(C(F)(F)F)NC=C1c1ccccc1 (stereo unspecified),86.08
10,COc1ccc(CNC(=O)NCc2ccc(C)cc2)cn1,-5.418
11,CCOCC(=O)NC(C#N)c1cnn(-c2ccccc2)c1 (stereo unspecified),0.4784
12,O=C(CCn1ncc2ccccc21)N1CCCC(Cc2cccnc2)C1 (stereo unspecified),101.6
13,CCc1nc(CC(=O)N2CCN(c3cnccn3)CC2)cs1,8.255
14,CC1c2ncc(Cn3cncn3)n2CCN1C(=O)[C@H]1CCCO1 (stereo partly specified),86.12
15,O=C(NCCN1CCc2ccccc2C1)c1scnc1Cl,7.313
16,Cc1cc(C(=O)N2CCc3c(CN(C)C(C)C)n[nH]c3C2)[nH]n1,101.7
17,Cc1ccc(C(=O)N2CC[C@@H]3[C@H]2CCC(=O)N3CCN(C)C)cn1.O=C(O)C(F)(F)F.O=C(O)C(F)(F)F,19.11
18,CCc1cnc(CN(C(C)=O)C2CCN(CC(=O)N3CCCC3)C2)o1 (stereo unspecified),113.8
19,CCCc1n[nH]c(C2CN(CCn3cccn3)CCO2)n1 (stereo unspecified),-0.7272
20,Cc1nn(C)c(NC(=O)C2SCCc3ccccc32)c1C (stereo unspecified),-51.32
21,CC1(C(=O)N2CCOCC2)CN(Cc2c[nH]cn2)CCO1 (stereo unspecified),123.4
22,CN1CCC(CNC(=O)c2cccc(NC(N)=O)c2)c2ccccc21 (stereo unspecified),-10.01

row,SMILES,Percent Effect [%]
1,Cc1cc(C(=O)NC2(c3ccc(Br)cc3)CC2)n(C)n1,77.44
2,CS(=O)(=O)Cc1ccc(C(=O)NCC2Cc3ccccc3O2)cc1 (stereo unspecified),-4.65
3,Cc1nc2n(n1)CCN(S(=O)(=O)c1ccc(OC(F)(F)F)cc1)C2,-10.24
4,CN(CCCNC(=O)c1ccccc1F)CC(F)(F)F,0.1047
5,C=C(C)COc1ccccc1C(=O)N1CCC(C(=O)NCC)C1 (stereo unspecified),83.75
6,CCOCC1CN(C(=O)C2=CCCC2)Cc2cnn(C)c21 (stereo unspecified),94.04
7,Cn1cnc(S(=O)(=O)N2CCN(CC3CC3)c3ncccc3C2)c1.O=C(O)C(F)(F)F.O=C(O)C(F)(F)F,-19.75
8,O=C(O)C(F)(F)F.O=C1COC2(CCN(Cc3cccs3)CC2)CN1c1ccccc1,-12.07
9,CS(=O)(=O)N1CCC(CNc2cc(Cl)ccc2C#N)CC1,125.4
10,COCCCNC(=O)Cc1cc(-c2ccccc2)on1,-3.078
11,Cc1cnc(CN(C)C2CCN(Cc3nc4ccccc4n3C)C2)o1 (stereo unspecified),4.653
12,Cc1cc(C)cc(CN2C[C@H]3COC[C@H](N4CCN(C)CC4)[C@H]3C2)c1.O=C(O)C(F)(F)F.O=C(O)C(F)(F)F.O=C(O)C(F)(F)F,-30.24
13,COc1c(CNCc2cccc(CN(C)C)c2)c(C)nn1C.Cl,-1.675
14,Cc1cc(C)c(CNC(=O)N2CCOC(c3ccccc3)C2)c(=O)[nH]1 (stereo unspecified),99.02
15,Cc1noc(CCCNS(=O)(=O)N2CCCC2c2ccco2)n1 (stereo unspecified),-11.05
16,Cc1n[nH]c(C)c1CNC(=O)c1cn(CCC2CCCCN2)nn1 (stereo unspecified),-13.81
17,CCc1nc(NC2CCN(CC(=O)NC3CC3)CC2)c2cnn(C)c2n1,85.47
18,Cc1cccc2[nH]c(C3CCN(C(=O)c4cccnn4)CC3)nc12,19.31
19,O=C(Cn1ccc(=O)c2ccccc21)Nc1cnccc1O,11.9
20,CN(C)S(=O)(=O)N1C[C@H](Oc2cccnc2)[C@H]2OCCC[C@H]21.O=C(O)C(F)(F)F,21.05
21,CN(CC1(C)COC1)C(=O)c1cc(-c2cnn(C)c2)nc2ccccc12,150.1
22,COC1CCN(C(=O)C2CCCC2)CC(=O)N(C)c2ccccc21 (stereo unspecified),111

row,SMILES,Percent Effect [%]
1,O=C(c1cc(C2CC2)no1)N1C[C@H]2CC[C@@H]1CN(Cc1ccccn1)C2,-3.322
2,O=C(c1ccoc1)N1CCC(NCc2cccnc2)CC1,-13.71
3,CN1CCC(N(C)C(=O)c2cnn(-c3cc(F)ccc3F)c2N)CC1,123.1
4,Cc1ccccc1OC(C(=O)N1CCC2(CC1)CN(C)C(=O)O2)C(C)C (stereo unspecified),-8.932
5,CNC(=O)c1cccnc1N1CCN(Cc2ccccc2)C(CCO)C1 (stereo unspecified),-3.747
6,Cc1cnn(CCCNC(=O)C2CCCCN2Cc2ccncc2)c1 (stereo unspecified),-11.5
7,COc1ccc(N(Cc2ccco2)C(=O)C2CCOC2)cc1F (stereo unspecified),-6.319
8,CC(C)CCOCCNC(=O)Nc1cc(C(F)(F)F)c[nH]c1=O,-4.49
9,CCOC[C@@]12CCC[C@@H]1CN(C(=O)c1ccc(OC)cc1)C2,116.5
10,O=C(O)C(F)(F)F.O=C(c1cccnc1)N1C[C@@H](c2ccccc2)[C@@]2(CCNC2=O)C1,-21.16
11,CN(C(=O)CN1CCc2nn(C)c(=O)cc2C1)c1nccs1,-17.97
12,Cc1cc(F)c2c(c1)CCCN2Cc1cc(=O)n(C)c(=O)n1C,117.6
13,CCc1cnc(CN(C)C(=O)NC2CCN(C)C2=O)s1 (stereo unspecified),1.007
14,Cc1cccc2[nH]c(C3CCN(C(=O)c4c[nH]c(=O)[nH]c4=O)CC3)nc12,-6.416
15,COc1ccc(F)c(CN2CCCC(c3cc(O)nc(C)n3)C2)c1 (stereo unspecified),108.4
16,CN(Cc1ccco1)Cc1cnc2n1CCN(c1ccccn1)CC2.O=C(O)C(F)(F)F.O=C(O)C(F)(F)F,10.62
17,O=C(NCCN1CCOCC1)c1ccc(OCc2ccccc2)nc1,-12.09
18,Cc1occc1C(=O)N1CCC(C(O)c2ccc(F)cc2)CC1 (stereo unspecified),-2.674
19,CCS(=O)(=O)N1CCC2(CC1)CC1(CCN(CCOC)CC1)C(=O)N2C.O=C(O)C(F)(F)F,-5.19
20,CC(C)N(C(=O)c1ccnc(OCC(F)(F)F)c1)c1cccnc1,-10.5
21,CC(C)N(C)CCCNC(=O)c1cnn(C(C)C)c1C(F)(F)F,7.835
22,CCN(CC)CCc1nc2c([nH]1)CC(c1ccc(Cl)cc1)CNC2=O (stereo unspecified),-9.032

row,SMILES,Percent Effect [%]
1,CN(Cc1cnccn1)C(=O)Nc1cc(F)cc(N2CCCC2)c1,16.17
2,COc1cccc2c1OCC(C(=O)N1CCC(NS(C)(=O)=O)CC1)C2 (stereo unspecified),16.61
3,CSCCN(C)C(=O)C1(c2ccc(F)cc2F)CCOCC1,-17.49
4,COc1cc(C)ccc1OCC(=O)Nc1ccnc(OCCN(C)C)c1,10.45
5,Cc1n[nH]c(C)c1NC(=O)CN1CCCC1c1noc(C2CC2)n1 (stereo unspecified),90.47
6,COC(=O)c1ccc(NCc2csc(C)n2)cc1Cl,105.1
7,CN(C)CCNC(=O)c1nc2c(s1)CCCN2C(=O)C1CC1.O=C(O)C(F)(F)F,97.24
8,Cc1cn2nc(N3CCCCC3Cn3cccn3)sc2n1 (stereo unspecified),120.6
9,Cc1cnc(C(C)(C)NC(=O)NCc2ccc(C#N)cc2F)s1,-5.008
10,Cc1ccc2cc(C(=O)NCCn3nc4ccccn4c3=O)[nH]c2c1,12.5
11,O=C(N[C@@H]1CCNC[C@H]1O)c1cc(F)cc(Cl)c1,0.509
12,CC(c1ccco1)N(C(=O)c1cccc(C#N)c1)C1CC1 (stereo unspecified),-7.767
13,O=C(O)C1(Oc2ccc3ccccc3c2)CCN(c2ncccn2)CC1,-9.781
14,O=S(=O)(N(Cc1ccccn1)C1CC1)N1CCCC1c1ccco1 (stereo unspecified),17.98
15,CCN1CCN2CCCN(S(=O)(=O)c3ccc(S(C)(=O)=O)cc3)C2C1=O (stereo unspecified),10.86
16,COc1ccccc1C(O)Cn1cc(C(=O)NCc2ccco2)nn1 (stereo unspecified),-0.6679
17,COc1cccc(OCCc2nc3c(cc2C(N)=O)CCC3)c1,92.52
18,Cc1ccc(CNC(=O)C2CCNC(=O)C2)c(OCCC(C)C)c1 (stereo unspecified),103.9
19,CC(=O)Nc1cccc2c1ccn2CC(=O)Nc1ncc[nH]1,101.7
20,CC(C)(C)CNC[C@H]1Cn2ccnc2CO1,-18.46
21,CCS(=O)(=O)N1CCc2onc(CNc3ncccn3)c2C1,3.304
22,Cc1nc(CNC(=O)NCC(F)(F)F)oc1C,5.267

row,SMILES,Percent Effect [%]
1,Cn1cc(C(=O)N2CCCC(CN3CCCC3=O)C2)cn1 (stereo unspecified),73.94
2,CCOC(=O)CC1CCCCN1C(=O)c1cc(C)on1 (stereo unspecified),7.011
3,COCCn1cnc(-c2cc(C(=O)NC(C)C)c3ccccn23)c1,-8.086
4,CCn1cc2c(n1)CN(S(=O)(=O)c1cccnc1)CC2COC.O=C(O)C(F)(F)F (stereo unspecified),-12.46
5,CC1CN(Cc2ccccn2)CCN1c1ccc2nncn2n1 (stereo unspecified),99.39
6,COc1ccc(S(=O)(=O)N2C[C@H](OC)[C@]3(CCCO3)C2)cc1,124.9
7,CCc1cc(NC2CCS(=O)(=O)C2)nc(N2CCCCC2)n1 (stereo unspecified),-10.03
8,Cc1ccc(S(=O)(=O)N2CCC(c3n[nH]cc3C(=O)N(C)C)CC2)cc1,124.5
9,Cc1cccc(N2CCN(C(=O)Nc3cnn(CC(N)=O)c3)CC2)c1,-8.219
10,O=C(c1ccn(-c2cccc(F)c2)n1)N1CCN(CCO)CC1,-27.1
11,CCN(CC)S(=O)(=O)N1C[C@@H](O)[C@H](Oc2cccc(F)c2)C1,71.42
12,CS(=O)(=O)N1CCO[C@@H]2CN(C(=O)Cc3cccs3)CC[C@@H]2C1,99.33
13,CC(C)CC(=O)N1CCN(c2cc(N(C)C)cnn2)CC1,10.83
14,Cc1cc(NC(=O)CNC(C)(C)c2ccc3c(c2)OCO3)on1,4.007
15,CC(C)c1ccc(OCCC(=O)NCCC(=O)N(C)C)cc1,5.568
16,Cc1ncsc1C(=O)N1CCCN(Cc2cscn2)CC1,-2.478
17,Cc1cnn(CCNCCCOc2ccc3c(c2)OCO3)c1,2.747
18,Cc1ccc(CNCc2nnc3n2CCCC3C(F)(F)F)o1 (stereo unspecified),18.11
